# Rows were chosen to be rich in hits. Some 21% of all compounds tested hit in one or more screens of this group.
# DT40 TDP1 no CPT: qHTS for Inhibitors of human tyrosyl-DNA phosphodiesterase 1 (TDP1): qHTS in cells in absence of CPT. AID 686978, 2013. DT40 Tdp1-/- hTDP1 cells, no CPT, ATP luminescence, 48 h. actives 15% (n = 420,000). Potency, µM (series often up to 46.2 µM), inactives show top-dose activity change, negative = growth inhibition, hits mostly inhibitors; note: potency is the fitted concentration of half-maximal effect; % is set by controls: 0 for no effect and ±100 for the full control effect; nearly all actives have a fitted effect of over 55% in size
#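 Chicken DT40 Tdp1-/- cells complemented with human TDP1, screened without camptothecin (DMSO vehicle only), 400 cells/well. Compounds pin-transferred, cells incubated at 37 °C for at least 48 hr. Growth read as ATP-dependent luminescence (CellTiter-Glo, 30 min at RT).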
# IL1B secr inh: qHTS for Inhibitors of Inflammasome Signaling: IL-1-beta AlphaLISA Primary Screen; THP-1 LPS/ATP IL-1B secretion, AlphaLISA, 16 h; hits give low values; activity change, % at 57.5 µM; actives 4.7% (n = 360,000); AID 743279, 2014; in the data active = activity change below about -50%; inconclusive = mostly about -30% to -49%; note: % is set by controls: 0 for no effect and ±100 for the full control effect
#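 THP-1 cells pretreated 1 hr with compounds (up to 57.5 uM final), then stimulated with LPS (250 ng/mL final) plus ATP (1.25 mM final); secreted IL-1B measured by AlphaLISA after 16 hr, decreased signal indicating inhibition.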
# D3 ag: qHTS of D3 Dopamine Receptor Agonist: qHTS; D3R DiscoveRx beta-arrestin cells, luminescence, 90 min; max activation, %; actives 0.58% (n = 410,000); AID 652048, 2013; in the data active = max activation above about 30%; note: 0% is about no effect
# Target sequence (P35462 whole entry, looked up): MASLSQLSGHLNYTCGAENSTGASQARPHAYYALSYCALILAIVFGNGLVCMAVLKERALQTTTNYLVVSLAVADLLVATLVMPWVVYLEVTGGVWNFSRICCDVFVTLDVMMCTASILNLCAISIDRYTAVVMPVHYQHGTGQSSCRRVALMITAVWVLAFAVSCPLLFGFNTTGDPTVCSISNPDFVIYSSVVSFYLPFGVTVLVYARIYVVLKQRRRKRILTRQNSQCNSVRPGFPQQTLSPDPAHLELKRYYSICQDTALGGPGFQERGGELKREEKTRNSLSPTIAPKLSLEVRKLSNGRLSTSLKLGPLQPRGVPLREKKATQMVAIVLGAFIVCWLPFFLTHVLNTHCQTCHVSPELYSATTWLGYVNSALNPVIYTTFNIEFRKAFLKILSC
#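 Agonist-mode cell screen: cells plated at 1500/well and incubated overnight at 37 °C, then exposed to library compounds for 90 min at 37 °C. Detection reagent was added for 30–60 min at room temperature, and luminescence was read.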
# TDP1 cell CPT: qHTS for Inhibitors of human tyrosyl-DNA phosphodiesterase 1 (TDP1): qHTS in cells in presence of CPT; actives 12% (n = 420,000); Potency, µM (series often up to 46.2 µM), without a hit: at the top dose activity change, negative = growth inhibition, most hits filed as inhibitors; AID 686979, 2013; chicken DT40 Tdp1-/-;hTDP1 cells + 20 nM CPT, ATP luminescence, 48 h; note: potency is the fitted concentration of half-maximal effect; % is set by controls: 0 for no effect and ±100 for the full control effect; nearly all actives have a fitted effect of over 55% in size
#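 Chicken DT40 Tdp1-/- cells complemented with human TDP1, 400 cells/well, exposed to compounds plus 20 nM camptothecin for at least 48 h at 37 C; viability read as ATP content by CellTiter-Glo luminescence.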
# D3 antag: qHTS of D3 Dopamine Receptor Antagonist: qHTS | D3R cells, DiscoveRx beta-arrestin luminescence, antagonist mode; hits give low values | max response, negative = inhibition, % | actives 2.5% (n = 360,000); in the data active = max response below about -50%; inconclusive = no clear call, values can overlap the other calls; note: % is set by controls: 0 for no effect and ±100 for the full control effect
#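 Cells expressing the human receptor were seeded at 1500 cells/well, incubated overnight at 37 degrees C in 5% CO2, then exposed to library compounds with dopamine controls for 90 minutes at 37 degrees C before luminescent detection.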
# ClpP mod: qHTS Assay for Activators of ClpP | ATP-dependent Clp protease proteolytic subunit (Bacillus subtilis (strain 168)), P80244 | purified B. subtilis ClpP, FRET peptide cleavage, 20 min | Potency, µM (doses to about 57.5 µM), for the others: top-dose activity change, negative = active | actives 1.9% (n = 340,000); active = well fitted falling curve with a large enough effect; inconclusive = small, poorly fitted or top-dose-only effect; inactive = no such curve, though single readings can be large or run the other way; note: potency is the fitted concentration of half-maximal effect; the source files actives as falling curves though it sought activators and does not explain the sign; nearly all actives have a fitted effect of over 65% in size
# Target sequence (P80244 whole entry, looked up): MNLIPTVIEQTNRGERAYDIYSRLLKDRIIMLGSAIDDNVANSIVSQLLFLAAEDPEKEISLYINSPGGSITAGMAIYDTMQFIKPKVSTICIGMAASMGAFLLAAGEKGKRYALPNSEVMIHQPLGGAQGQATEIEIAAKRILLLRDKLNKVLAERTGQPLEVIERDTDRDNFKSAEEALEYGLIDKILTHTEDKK
#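 Buffer: 100 mM Tris/HCl pH8, 100 mM KCl, 0.05% low protease BSA, 2.5% glycerol, 0.01% Tween-20. ClpP 10 microg/mL final; 20 min RT; delta FRET normalized to ADEP and DMSO controls.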
# An asterisk follows results filed as active; u = inconclusive; x = no result given. Unless noted, calls come from the whole dose curve; as a rule, active = well fitted inhibition curve with a large enough effect; inconclusive = small, poorly fitted or top-dose-only effect; inactive = flat fitted curve, though single readings scatter.
SMILES,DT40 TDP1 no CPT,IL1B secr inh,D3 ag,TDP1 cell CPT,D3 antag,ClpP mod
COc1cccc(-c2noc(Cn3nc(C(=O)O)c4ccccc4c3=O)n2)c1,-16%,-7,8,1%,3,x
COc1ccc2cc(C3C(C#N)=C(N)OC(C)=C3C(C)=O)c(Cl)nc2c1 (stereo not given),21µM*,-3,1,u,6,x
CN(CC(=O)Nc1ccc(Cl)c(C(F)(F)F)c1)C(=O)c1ccc2c(c1)NC(=O)CS2,23µM*,-24,1,u,0,-1%
Cc1c(/C=C(\C#N)C(=O)Nc2cccc(Cl)c2)c2ccccc2n1Cc1ccccc1,5.8µM*,x,0,u,x,1%
CCCn1nnnc1COc1ccc(C(N)=O)cc1,9%,20,3,0%,8,0%
CCN1C(=O)[C@H]2[C@@H](c3ccc(C)cc3)N3C(=O)N(c4ccc(C)cc4)C(=O)[C@@]3(Cc3ccccc3)[C@H]2C1=O,u,-10,48*,u,43,-2%
CC1CCN(CCOc2cccc(Br)c2)CC1,-26%,-6,3,30%,-75*,-2%
CC(=O)N1CCN(Cc2nc3cc([N+](=O)[O-])ccc3n2C)CC1,u,7,0,6.5µM*,21,-2%
O=C(NCc1ccc(C(F)(F)F)cc1)C1CC(c2ccc(C(F)(F)F)cc2)=NO1 (stereo not given),13µM*,37,5,23µM*,3,1%
COc1ccc(S(=O)(=O)N(CC(=O)NCc2ccccn2)c2ccc(Cl)cc2)cc1,u,-54*,-9,u,u,x
COc1ccccc1Oc1coc2c(CN(C)C)c(O)ccc2c1=O,-21%,3,1,-9%,u,28µM*
O=C(NNC(=S)NC(=O)c1ccccc1)c1cccc([N+](=O)[O-])c1,u,36,-10,u,10,-4%
CC(=O)c1cccc(OCC(=O)N2CCCc3ccccc32)c1,16µM*,55,-3,u,5,x
Cc1cccc(C(=O)N(c2ccccn2)C(C)c2ccco2)c1 (stereo not given),u,11,-4,u,-20,-1%
CC(C)CC1(C)N=C(c2ccccc2)C(=S)N1 (stereo not given),u,-11,0,-18%,5,x
COc1ccc(CNC2CCN(Cc3ccccc3)CC2)cc1,u,0,-10,u,-26,-3%
CCOc1ccc(OCC)c(NS(=O)(=O)c2c(C(=O)N3CCCCCC3)c(C)n(C)c2C)c1,u,x,5,u,x,1%
CCCCCCNc1ncnc2c1sc1nc(N3CCOCC3)c3c(c12)CCCC3,u,x,3,u,x,4%
CCOC(=O)C1(CC2CC2)CCN(Cc2ccc3cccc(F)c3n2)CC1,16µM*,u,-19,21µM*,-96*,1%
CNc1cncc(-c2cccc(C(=O)NC3CC3)c2)n1,u,-14,5,u,5,5%
Cc1ccc(NC(=S)Nc2ccc(OC(F)F)c(Cl)c2)cc1F,u,-95*,6,u,9,0%
CCCCN(C=O)c1c(CC)nc2c(OCCn3cccc3)cccn12,23µM*,-10,-13,u,-82*,-1%
O=C1c2oc3ccccc3c(=O)c2C(c2cccc(Br)c2)N1c1ccccn1 (stereo not given),16µM*,x,3,u,x,0%
Cc1cccc(NC(=S)N/N=C(\c2ccccc2)C(C)C)c1,5.8µM*,9,-6,u,-21,x
CCCCOc1ccc(C2C(C(=O)c3ccc(C)o3)=C(O)C(=O)N2CC2CCCO2)cc1 (stereo not given),23µM*,-2,-12,u,-28,1%
SMILES,DT40 TDP1 no CPT,IL1B secr inh,D3 ag,TDP1 cell CPT,D3 antag,ClpP mod
COc1ccc(C2C(Oc3ccccc3)C(=O)N2c2ccc(C)c(C)c2)cc1OC (stereo not given),u,-4,-1,u,3,-1%
N/C(=N\NS(=O)(=O)c1ccccc1Cl)c1ccccn1,-13%,21,7,-22%,5,x
Cc1ccc2c(c1)cc1c(=O)n(CC(=O)NC(C)CCc3ccccc3)nc(C)n12 (stereo not given),-16%,x,-12,-7%,x,u
Cc1ccccc1-c1noc(-c2ccc(N3CCCC3)c([N+](=O)[O-])c2)n1,-14%,x,-3,-9%,x,-1%
CCOc1ccc(Nc2cc(C)nc3nncn23)cc1,-4%,x,2,-6%,x,-1%
CCc1nn(CC(=O)NC(C)CC)c(=O)c2cc3occc3n12 (stereo not given),-13%,x,-7,-14%,x,-4%
COCCN(C(=O)CCN1C(=O)C2CC=CCC2C1=O)c1c(N)n(CC(C)C)c(=O)[nH]c1=O (stereo not given),16%,6,3,11%,17,-5%
CCC(=O)N1c2ccccc2CC1C(=O)N1CCN(c2cccc(Cl)c2)CC1 (stereo not given),-27%,x,-2,u,x,-3%
Cn1c(=O)c(-c2cccs2)nc2cnc(OCc3ccccc3)nc21,7%,x,x,9%,x,x
COc1ccc(C2(CNC(=O)C(=O)Nc3ccccc3C)CCCC2)cc1OC,18µM*,x,2,23µM*,x,1%
CCOC(=O)CC1(C)c2nc(NC(C)=O)sc2Cc2sc(NC(C)=O)nc21,-16%,54,5,-12%,0,5%
CCCn1c(C(C)Nc2nc(-c3cc(Cl)c(N)c(Cl)c3)cs2)nc2cc(Cl)c(N3CCCCC3)cc21 (stereo not given),u,7,-6,18µM*,28,-1%
Cc1ccc(NNC(=O)c2ccc(Cl)cc2)nn1,-10%,-5,0,5%,-17,1%
CC1Cc2ccccc2N1C(=O)CNc1cccc(S(=O)(=O)N2CCCC2)c1 (stereo not given),21µM*,0,-10,15µM*,-19,x

# Screening data deposited in PubChem by National Center for Advancing Translational Sciences (NCATS).
